Measured values from the supplement of paper PMC10849652.
The full data set covers some 7,900 targets. This sample favours those with a hit. About 0.6% of all pairs of compound and target were hits.

The targets below were run with c1cn2cc(-c3ccc4cn[nH]c4c3)nc(Nc3ccc(N4CCOCC4)cc3)c2n1 [entospletinib] (assay: log2 fold change, soluble protein after heating vs DMSO (PISA); higher = thermal stabilisation; K562 cells, 10 uM, 30 min; active = over 0.2 and 3.5 SD of the protein, either way, in both replicates (recomputed)).
Summary of the method: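 Soluble protein was quantified by TMTpro 16plex LC-MS/MS after channel sums were equalised. It was obtained as the supernatant after 21,000xg for 90 min from pooled aliquots of K562 cells (2×10^6 cells/mL, 10 μM compound, 30 min) heated for 3 min across 48°C-58°C and extracted in PBS with 0.5% NP-40 at 4°C. Thermal stability values are relative to control samples and come from duplicates. They are given as log2 fold changes.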

Sequence of UniProt Q96EV8 (Q96EV8 whole entry, looked up): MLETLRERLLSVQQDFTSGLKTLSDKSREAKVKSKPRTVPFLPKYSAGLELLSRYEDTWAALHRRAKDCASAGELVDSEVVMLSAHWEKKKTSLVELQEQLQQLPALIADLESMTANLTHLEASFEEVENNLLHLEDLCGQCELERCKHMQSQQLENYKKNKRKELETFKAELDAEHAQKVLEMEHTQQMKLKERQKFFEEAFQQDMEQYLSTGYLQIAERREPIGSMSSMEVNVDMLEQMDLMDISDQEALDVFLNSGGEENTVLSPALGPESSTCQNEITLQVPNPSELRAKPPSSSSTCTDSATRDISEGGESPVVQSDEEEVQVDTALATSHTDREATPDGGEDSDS
Sequence of UniProt Q9UJU6 (Q9UJU6 whole entry, looked up): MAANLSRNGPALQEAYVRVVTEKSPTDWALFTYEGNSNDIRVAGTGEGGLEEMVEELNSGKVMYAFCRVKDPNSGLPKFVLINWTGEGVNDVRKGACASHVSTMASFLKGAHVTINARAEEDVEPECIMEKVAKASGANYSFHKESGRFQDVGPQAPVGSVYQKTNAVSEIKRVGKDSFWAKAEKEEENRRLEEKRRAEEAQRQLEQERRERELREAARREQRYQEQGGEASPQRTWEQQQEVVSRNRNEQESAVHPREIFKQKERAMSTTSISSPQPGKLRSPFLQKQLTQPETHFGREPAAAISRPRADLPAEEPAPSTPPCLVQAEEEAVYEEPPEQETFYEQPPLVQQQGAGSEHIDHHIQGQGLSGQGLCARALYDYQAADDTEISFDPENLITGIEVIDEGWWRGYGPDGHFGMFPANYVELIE
Sequence of UniProt P0CG12 (P0CG12 whole entry, looked up): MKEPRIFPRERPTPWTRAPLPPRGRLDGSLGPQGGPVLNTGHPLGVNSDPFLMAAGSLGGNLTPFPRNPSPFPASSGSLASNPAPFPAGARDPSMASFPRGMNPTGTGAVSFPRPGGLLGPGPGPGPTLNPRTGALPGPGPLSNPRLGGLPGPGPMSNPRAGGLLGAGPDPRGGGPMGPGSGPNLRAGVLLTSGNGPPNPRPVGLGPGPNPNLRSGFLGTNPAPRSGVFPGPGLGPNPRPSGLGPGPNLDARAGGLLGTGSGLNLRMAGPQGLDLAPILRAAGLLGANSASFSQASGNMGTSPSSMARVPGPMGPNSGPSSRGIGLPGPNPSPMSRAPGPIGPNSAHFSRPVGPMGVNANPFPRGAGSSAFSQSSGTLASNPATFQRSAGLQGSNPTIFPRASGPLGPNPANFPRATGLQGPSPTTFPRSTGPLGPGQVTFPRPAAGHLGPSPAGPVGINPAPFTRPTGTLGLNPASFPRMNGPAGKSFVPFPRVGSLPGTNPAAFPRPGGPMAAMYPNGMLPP
Sequence of UniProt Q14203 (Q14203 whole entry, looked up): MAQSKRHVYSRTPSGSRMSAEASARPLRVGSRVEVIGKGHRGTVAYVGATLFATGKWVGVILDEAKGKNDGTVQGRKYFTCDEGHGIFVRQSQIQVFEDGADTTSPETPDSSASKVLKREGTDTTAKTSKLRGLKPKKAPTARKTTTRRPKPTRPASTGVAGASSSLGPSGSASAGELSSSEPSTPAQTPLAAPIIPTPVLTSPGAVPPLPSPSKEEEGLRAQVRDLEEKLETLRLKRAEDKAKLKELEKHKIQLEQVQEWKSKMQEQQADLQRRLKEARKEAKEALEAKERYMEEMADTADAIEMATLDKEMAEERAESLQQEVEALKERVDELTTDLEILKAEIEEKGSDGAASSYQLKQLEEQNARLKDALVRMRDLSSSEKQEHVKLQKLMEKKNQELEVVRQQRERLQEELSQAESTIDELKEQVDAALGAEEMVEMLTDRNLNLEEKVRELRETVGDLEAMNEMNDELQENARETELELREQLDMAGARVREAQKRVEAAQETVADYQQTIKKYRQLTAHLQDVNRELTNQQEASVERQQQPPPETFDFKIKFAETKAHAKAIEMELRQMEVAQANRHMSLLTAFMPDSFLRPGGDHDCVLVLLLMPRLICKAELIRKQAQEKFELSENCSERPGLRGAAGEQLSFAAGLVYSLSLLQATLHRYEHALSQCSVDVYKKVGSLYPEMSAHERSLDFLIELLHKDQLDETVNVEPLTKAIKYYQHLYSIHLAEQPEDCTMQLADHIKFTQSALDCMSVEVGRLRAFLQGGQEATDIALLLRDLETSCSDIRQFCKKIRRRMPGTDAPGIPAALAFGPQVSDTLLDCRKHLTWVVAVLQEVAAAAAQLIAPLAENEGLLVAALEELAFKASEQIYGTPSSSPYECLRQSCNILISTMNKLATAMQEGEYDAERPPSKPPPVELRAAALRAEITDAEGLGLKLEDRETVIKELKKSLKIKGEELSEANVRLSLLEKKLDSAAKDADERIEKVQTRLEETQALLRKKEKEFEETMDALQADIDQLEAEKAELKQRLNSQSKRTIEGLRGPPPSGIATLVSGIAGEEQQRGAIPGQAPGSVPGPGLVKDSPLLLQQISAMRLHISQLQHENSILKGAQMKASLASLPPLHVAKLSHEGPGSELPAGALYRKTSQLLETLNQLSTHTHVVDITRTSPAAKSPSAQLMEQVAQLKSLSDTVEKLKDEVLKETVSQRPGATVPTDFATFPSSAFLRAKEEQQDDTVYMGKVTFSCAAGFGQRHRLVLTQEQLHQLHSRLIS
Sequence of UniProt P12259 (P12259 whole entry, looked up): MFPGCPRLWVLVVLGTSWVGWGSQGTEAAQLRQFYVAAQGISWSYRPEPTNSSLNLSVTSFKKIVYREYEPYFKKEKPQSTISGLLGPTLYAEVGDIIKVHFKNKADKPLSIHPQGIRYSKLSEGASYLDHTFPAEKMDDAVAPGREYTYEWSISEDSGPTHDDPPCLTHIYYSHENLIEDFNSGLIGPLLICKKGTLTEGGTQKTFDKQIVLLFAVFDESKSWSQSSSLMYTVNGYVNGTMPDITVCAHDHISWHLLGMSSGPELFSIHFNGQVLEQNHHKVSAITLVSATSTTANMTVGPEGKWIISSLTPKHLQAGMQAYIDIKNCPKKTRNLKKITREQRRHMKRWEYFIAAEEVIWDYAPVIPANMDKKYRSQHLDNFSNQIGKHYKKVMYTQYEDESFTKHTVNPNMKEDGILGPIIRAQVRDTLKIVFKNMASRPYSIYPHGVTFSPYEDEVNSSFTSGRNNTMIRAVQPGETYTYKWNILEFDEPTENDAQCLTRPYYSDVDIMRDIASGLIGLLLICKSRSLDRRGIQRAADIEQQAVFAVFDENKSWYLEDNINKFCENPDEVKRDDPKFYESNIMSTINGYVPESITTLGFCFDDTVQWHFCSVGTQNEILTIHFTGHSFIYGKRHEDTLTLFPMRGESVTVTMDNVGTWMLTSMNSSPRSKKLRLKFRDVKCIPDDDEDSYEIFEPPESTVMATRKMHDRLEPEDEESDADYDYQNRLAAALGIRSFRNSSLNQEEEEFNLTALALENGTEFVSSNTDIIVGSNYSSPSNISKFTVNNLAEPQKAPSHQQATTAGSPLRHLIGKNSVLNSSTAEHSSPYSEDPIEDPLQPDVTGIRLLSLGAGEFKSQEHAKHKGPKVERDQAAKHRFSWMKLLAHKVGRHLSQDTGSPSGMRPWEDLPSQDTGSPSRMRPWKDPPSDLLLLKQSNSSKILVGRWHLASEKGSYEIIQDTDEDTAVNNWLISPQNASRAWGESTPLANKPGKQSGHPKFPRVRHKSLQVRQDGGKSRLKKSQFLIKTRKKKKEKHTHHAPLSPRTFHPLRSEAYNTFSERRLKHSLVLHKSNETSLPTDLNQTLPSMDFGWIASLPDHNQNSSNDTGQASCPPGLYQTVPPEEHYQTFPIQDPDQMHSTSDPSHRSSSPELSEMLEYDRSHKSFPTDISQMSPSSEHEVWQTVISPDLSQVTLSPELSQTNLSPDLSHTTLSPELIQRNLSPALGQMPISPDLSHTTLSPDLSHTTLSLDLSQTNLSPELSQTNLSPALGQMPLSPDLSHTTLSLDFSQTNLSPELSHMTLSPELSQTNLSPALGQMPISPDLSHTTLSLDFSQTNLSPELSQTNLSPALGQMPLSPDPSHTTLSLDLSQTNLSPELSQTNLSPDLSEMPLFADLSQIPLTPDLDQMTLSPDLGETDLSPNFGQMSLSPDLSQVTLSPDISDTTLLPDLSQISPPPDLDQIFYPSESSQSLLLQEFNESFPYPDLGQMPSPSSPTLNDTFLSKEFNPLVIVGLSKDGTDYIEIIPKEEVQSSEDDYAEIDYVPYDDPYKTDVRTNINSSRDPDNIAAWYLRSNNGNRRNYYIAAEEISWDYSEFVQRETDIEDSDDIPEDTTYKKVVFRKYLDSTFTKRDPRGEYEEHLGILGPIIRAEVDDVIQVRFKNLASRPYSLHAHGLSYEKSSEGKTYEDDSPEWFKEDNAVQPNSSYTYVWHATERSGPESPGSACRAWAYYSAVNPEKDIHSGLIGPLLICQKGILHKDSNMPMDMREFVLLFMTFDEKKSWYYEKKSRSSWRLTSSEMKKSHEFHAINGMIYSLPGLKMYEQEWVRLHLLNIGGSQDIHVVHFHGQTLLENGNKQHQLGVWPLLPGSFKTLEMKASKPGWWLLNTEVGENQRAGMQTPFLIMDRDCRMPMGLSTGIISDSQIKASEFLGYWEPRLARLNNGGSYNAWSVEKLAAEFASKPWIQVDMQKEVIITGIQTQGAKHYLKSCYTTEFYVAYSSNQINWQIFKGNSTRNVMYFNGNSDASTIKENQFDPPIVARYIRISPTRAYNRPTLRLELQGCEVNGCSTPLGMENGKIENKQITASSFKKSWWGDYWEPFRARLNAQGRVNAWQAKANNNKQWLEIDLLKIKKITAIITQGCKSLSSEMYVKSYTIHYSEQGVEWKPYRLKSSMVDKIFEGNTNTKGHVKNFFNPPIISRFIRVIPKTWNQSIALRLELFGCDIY
Sequence of UniProt Q96GE9 (Q96GE9 whole entry, looked up): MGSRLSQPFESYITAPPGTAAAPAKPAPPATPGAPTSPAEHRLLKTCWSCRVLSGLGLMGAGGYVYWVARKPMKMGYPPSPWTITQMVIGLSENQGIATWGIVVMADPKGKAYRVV

log2 fold change, inactive:
ERLIN1 (UniProt O75477) -0.049, DBNL isoform 3 (UniProt Q9UJU6) -0.087, DHX16 (UniProt O60231) 0.01, ERCC2 (UniProt P18074) 0.154, DIAPH1 (UniProt O60610) 0.1, DHRS7B (UniProt Q6IAN0) 0.134, DDB1 isoform 2 (UniProt Q16531) 0.162, F5 (UniProt P12259) 0.133, DBN1 isoform 3 (UniProt Q16643) -0.038, EIF4G1 isoform 8 (UniProt Q04637) 0.024, DMAC1 (UniProt Q96GE9) 0.073, CUX1 isoform 3 (UniProt P39880) 0.016, FAM118B (UniProt Q9BPY3) -0.011, DYNC1LI2 (UniProt O43237) -0.005, DCAF12 (UniProt Q5T6F0) 0.025, DCAF13 (UniProt Q9NV06) 0.061, EEF1A1 (UniProt P68104) 0.046, FAM83D (UniProt Q9H4H8) 0.028, DNAJB1 (UniProt P25685) -0.085, DTNBP1 (UniProt Q96EV8) 0.004, DERPC (UniProt P0CG12) 0.125, EFL1 (UniProt Q7Z2Z2) -0.06, DCTN1 isoform 4 (UniProt Q14203) 0.061
